Experiment in all cases: NCI-60 one-dose screen, 48 h (100 = growth as untreated, 0 = no growth, -100 = all killed)
The subject of assay [1] is NCI-H23 lung. The following applies: 10 µM unless noted.
In assay [2] the test system is NCI-H226 lung. The following applies: 10 µM unless noted.
Assay [3] concerns NCI-H322M lung. The settings on record: 10 µM unless noted.
The test system of assay [4] is HOP-62 NSCLC. The following applies: 10 µM unless noted.
The test system of assay [5] is NCI-H460 lung. The settings on record: 10 µM unless noted.
Assay [6] has as its system 786-0 renal. The settings on record: 10 µM unless noted.
Assay [7] concerns COLO 205 colon. The following applies: 10 µM unless noted.
The test system of assay [8] is HOP-92 NSCLC. The following applies: 10 µM.
Assay [9] has as its system NCI-H522 lung. The following applies: 10 µM.
In assay [10] the test system is A549/ATCC NSCLC. The following applies: 10 µM unless noted.

Molecules are shown by their SMILES. This is part of a sample that, as a whole, favours compounds with a hit. Of some 83,000 tested, about 20% had one in any assay.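 Single-dose data. Exposure time 48 hours. Values below 10 considered active.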 Unmarked numbers belong to inactive results. Activity calls are given as the source filed them.

As for `CC(C)C(=O)c1ccc(Cl)s1`, the growth in [1] is 103%; in assay [2], 93.2%; in assay [3], 91.5%; in assay [4] it was 98.1%; in assay [5] it was 105%; in assay [6], 102%. Moreover, the growth in assay [7] is 109%.

`COc1ccc(Nc2c3ccccc3nc3ccccc23)cc1`: the growth in assay [1] is 36.1%; in assay [2] it was 6.97% (active); in assay [3], 43.3%; in assay [4] it was 33.7%; in [5], 9.36% (active); in [6] it was 43.6%. In addition, the growth in [7] is 20.1%.

As for `CN1CCN(Cc2ccc(NC(=O)c3ccc(C#Cc4c(N)ncc5ccc(F)cc45)cc3)cc2C(F)(F)F)CC1`, the growth in assay [1] was -80.4% (active); in [2] it was 55.1%; in assay [3], -49% (active); in assay [4], -39.2% (active); in assay [8] it was -2% (active); in assay [9] it was -85.2% (active). For the same molecule, the results for the growth in assay [10] and in assay [6] were -49.1% (active) and -56.6% (active), respectively.

On to `COc1cc(OC)c(/C=C/c2ccc3ccccc3[n+]2C)c(OC)c1`, for which the growth in assay [1] is 1.71% (active); in [2], 26.2%; in assay [3] it was 17.7%; in assay [4], 28.4%; in [5], 1.55% (active); in [6] it was 18.5%. For the same molecule, the growth in assay [7] was -51.5% (active).

Take `CCCCCCCCCCCCCCCCCC(=O)Nc1ccc(O)cc1`: the growth in assay [1] is 98.7%; in assay [2], 102%; in assay [3], 97%; in assay [4], 91.4%; in assay [5], 100%; in assay [6], 79%. In assay [7], the growth is 93%.

As for `O=C(NCCCl)Nc1nccnc1OCc1ccc(F)cc1`, the growth in assay [1] was 97.2%; in assay [2] it was 100%; in assay [3] it was 104%; in assay [4], 91.4%; in [8], 79.4%; in assay [9] it was 77.6%. The growth is 102% in [10] and 89% in assay [6].

Take `COCn1c(C(=O)OC)cc2oc(/C=C3/SC(=S)N(N)C3=O)cc21`: the growth was 103% in [1]; 115% in assay [2]; 77.5% in assay [3]; 122% in assay [4]; 105% in assay [5]; 105% in assay [10]. Moreover, the growth in assay [6] is 96.5%; in assay [7] it was 110%.

Consider `CCCCCCC(=O)C(C)C`, for which the growth in assay [1] was 107%; in assay [2] it was 92.3%; in assay [3] it was 96.5%; in [4], 93.8%; in [5], 113%; in assay [10] it was 97.5%. Besides, the growth is 94.5% in assay [6] and 112% in assay [7].

In the case of `CC(=O)Oc1cc2ccccc2cc1C(C)C`, the growth in [1] was 107%; in assay [2], 101%; in assay [3] it was 115%; in [4] it was 104%; in assay [5], 99%; in [6], 101%. Also, in assay [7], the growth was 112%.

For the molecule `O=C(CN1CCN(c2cccc(Cl)c2)CC1)N1CCN(c2nnc(-c3ccc(Cl)cc3)c(-c3ccc(Cl)cc3)n2)CC1`, the growth in [1] is 87.7%; in assay [2], 76.7%; in assay [3], 77.8%; in [4], 116%; in assay [5], 76.5%; in assay [6] it was 91.2%. Further, the growth in [7] was 82.8%.

Regarding `Cc1ncc(C(=O)Nc2ccc(CN3CCN(C)CC3)c(C(F)(F)F)c2)cc1C#Cc1c(N)ncc2ccc(F)cc12`, the growth was -79.4% (active) in assay [1]; 19.5% in assay [2]; -89.7% (active) in assay [3]; 15.9% in [4]; -29.9% (active) in assay [8]; 37.3% in assay [9]. The growth in [10] was -69.9% (active); in [6], -70.5% (active).

For `COc1cc(C(=O)Nc2ccc(N(C)C)cc2)cc(OC)c1OC`, the growth was 95.4% in assay [1]; 91% in assay [2]; 93.4% in assay [3]; 94.2% in assay [4]; 99.8% in [5]; 96.4% in [6]. For the same molecule, in assay [7], the growth is 100%.

`COc1cccc(CNC(=O)c2cccc(C3CC(=O)c4c(cc(OC)c(OC)c4OC)O3)c2)c1` (configuration not stated): the growth in assay [1] was 99.1%; in assay [2] it was 78.2%; in assay [3], 86.6%; in [4], 66.7%; in [8], 19.8%; in assay [9], 24.9%. In addition, the growth in assay [10] is 80.8%; in [6], 24.8%.

Regarding `COc1cc2cn3c4ccc(O)cc4[nH]c(=O)c3c2cc1OC`, the growth in [1] is -6.02% (active); in [2] it was 8.14% (active); in [3], 1.3% (active); in assay [4], 4.45% (active); in assay [5] it was -55.7% (active); in [10] it was 10.6%. Further, the growth in assay [6] is 1.09% (active); in assay [7] it was -19.5% (active).

With `BrCCCOc1ccc(Oc2ccc(OCCCBr)cc2)cc1`, the growth in assay [1] was 109%; in [2], 99.6%; in assay [3] it was 123%; in assay [4], 108%; in [5], 105%; in assay [10], 94.7%. The growth in assay [6] is 88.9%; in [7], 134%.

Regarding `CNc1nc2ncn(C)c2c(=O)[nH]1`, the growth was 105% in [1]; 98.5% in assay [2]; 88.2% in [3]; 96.5% in assay [4]; 103% in assay [5]; 103% in assay [6]. Further, the growth in assay [7] is 94.5%.

In the case of `CCN(CC)CCOC(=O)c1cccnc1`, the growth in assay [1] was 95.8%; in assay [2], 90.3%; in assay [3], 100%; in [4] it was 94.6%; in assay [5], 101%; in assay [6] it was 99.8%. In assay [7], the growth is 119%.

Source of the values: PubChem BioAssay (NCI).
